Several values for one entry are separate records, joined by “and”; a condition that tells them apart may be missing. Identical values can stand only once. Records with an inconclusive call do not appear. Activity calls are given as the source filed them. Calls come from the whole dose curve; as a rule, active = well fitted inhibition curve with a large enough effect; inconclusive = small, poorly fitted or top-dose-only effect; inactive = no such curve, though single readings can be large or run the other way.
% is set by controls: 0 for no effect and ±100 for the full control effect; potency is the fitted concentration of half-maximal effect.

Cytochrome P450 3A4 (Homo sapiens), sequence (P08684 whole entry, looked up): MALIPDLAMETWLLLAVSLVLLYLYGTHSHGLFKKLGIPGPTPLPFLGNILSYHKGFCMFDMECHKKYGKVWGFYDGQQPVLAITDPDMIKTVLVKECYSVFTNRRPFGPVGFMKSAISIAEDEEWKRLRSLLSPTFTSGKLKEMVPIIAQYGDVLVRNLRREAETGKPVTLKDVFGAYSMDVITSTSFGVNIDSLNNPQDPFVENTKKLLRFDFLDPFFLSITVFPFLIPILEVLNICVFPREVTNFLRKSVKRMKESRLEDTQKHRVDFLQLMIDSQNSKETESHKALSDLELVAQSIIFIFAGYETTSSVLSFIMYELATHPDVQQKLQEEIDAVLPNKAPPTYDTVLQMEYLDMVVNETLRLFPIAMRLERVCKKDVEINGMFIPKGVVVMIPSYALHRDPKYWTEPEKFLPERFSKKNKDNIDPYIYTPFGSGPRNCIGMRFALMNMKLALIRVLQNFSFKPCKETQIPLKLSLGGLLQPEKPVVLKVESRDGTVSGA

This test concerns the target Cytochrome P450 3A4 (Homo sapiens) (UniProt P08684). The test can be described thus: qHTS Assay for Inhibitors and Substrates of Cytochrome P450 3A4 (AID 884). Note: nearly all actives have a fitted effect of over 50% in size. Particulars: recombinant CYP3A4, Luciferin-PPXE luminescence; series mostly up to 57.1 µM; activity change, negative = inhibition: at the top concentration. The method, then:
NIH Molecular Libraries Screening Centers Network [MLSCN]
NIH Chemical Genomics Center [NCGC]
The P450 gene superfamily is involved in the metabolism and clearance of xenobiotics. This assay used human CYP3A4 to measure the dealkylation of luciferin-6' phenylpiperazinylyl (Luciferin-PPXE; […]) to luciferin. The luciferin is then measured by luminescence after the addition of a luciferase detection reagent. Luciferin-PPXE concentration in the assay was equal to its KM for CYP3A4. Inhibitors and some substrates limit the production of luciferin, and decrease measured luminescence.
NCGC Assay Protocol Summary:
Two uL of enzyme and substrate mix (final concentrations: 20nM CYP3A4, 25uM Luciferin-PPXE, 200mM KPO4) were dispensed into a white, solid bottom 1536-well microtiter plate. 23nL of compound was transferred by a pin tool. The plate was incubated at RT for 10 min. Two uL of an NADPH regeneration solution (Promega supplied reagent) was dispensed and the reaction was allowed to continue for 60 min at RT. Then the reaction was stopped by reconstituted luciferin detection buffer. After another 20 min of incubation the plate was read on the ViewLux (Perkin Elmer) at 60 sec exposure and 2x2 binning. This protocol was carried out with Promega-Glo reagents and further information can be found at http://www.promega.com/tbs/tb325/tb325.pdf. Data were normalized to the to AC100 inhibition (57 uM ketoconazole).
Keywords: P450, CYP3A4, Luciferase, MLSMR, MLSCN, NIH Roadmap, qHTS, NCGC
For the compound `O=C1CC[C@H](N2C(=O)c3ccccc3C2=O)C(=O)N1`, the “activity change, negative = inhibition” value was -6.96% (inactive).

`NCCCCCCNS(=O)(=O)c1cccc2ccccc12`: the Potency was 6.31 µM (active). As to `CC#CCOC(=O)c1c(C)nc2sc3c(c2c1N)CC[C@@H](O)C3`, the Potency is 3.16 µM (active).

Turning to `O=C1CC2(CCCC2)CC(=O)N1CCCCNC[C@H]1COc2ccccc2O1`, the Potency was 0.631 µM (active). `CC(C)=CCC/C(C)=C/CC/C(C)=C/CC/C(C)=C/CO`: the “activity change, negative = inhibition” value is -3.54% (inactive). For `CC(C)=CCCC1(C)C=Cc2c(O)c3c(c(CC=C(C)C)c2O1)OC12C(=CCCC1C(C)(C)O[C@@]2(C/C=C(\C)C(=O)O)C(=O)O)C3=O` (stereo not given in full), the “activity change, negative = inhibition” value is -12.4% (inactive). For `O=C(c1ccc(F)cc1)C1CCN(CCCCc2ccccc2)CC1`, the “activity change, negative = inhibition” value was 53.9% (inactive). For the compound `CC(C)Oc1cccc(-n2c(CCc3c[nH]c4ccc(Br)cc34)nc3ccccc3c2=O)c1`, the Potency is 3.98 µM (active). As to `COC(=O)C1=NOC2(C=C(Br)C(OC)=C(Br)C2=O)C1` (stereo not given), the activity change, negative = inhibition is -15.6% [at 11.4 µM] (inactive). Turning to `CC1(O)C(=O)C=C2C=C3CCCN3C=C2C1=O` (stereo not given), the activity change, negative = inhibition was -12% [at 11.4 µM] (inactive). Same read-out and setting: to `COc1ccc(C(=O)Oc2cc(OC)cc(OC)c2C(C)=O)cc1` belongs -16.9% [at 11.4 µM] (inactive).

As to `CCOC(=O)NC[C@H](Cc1ccc(OCCc2nc(-c3ccccc3)oc2C)cc1)N/C(C)=C\C(=O)c1ccc(C(F)(F)F)cc1`, the Potency was 0.794 µM (active). As for `COc1ccc(OC)c2c(=S)c3ccccc3[nH]c12`, the Potency was 7.94 µM (active).

On to `CC(N)=NCCCC[C@H](N)C(=O)O`, for which the “activity change, negative = inhibition” value was 14.4% (inactive). As for `NCCCCCCNS(=O)(=O)c1cccc2c(Cl)cccc12`, the Potency was 3.98 µM (active) and 2.51 µM (active). Same read-out and setting: as for `O=C1c2ccccc2C(Cc2ccncc2)(Cc2ccncc2)c2ccccc21`, the figure is 0.501 µM (active). For the compound `NC(N)=NCCC[C@@H](N)C(=O)O`, the “activity change, negative = inhibition” value was -10.7% (inactive).

Take `N[C@H](Cc1cnc[nH]1)C(=O)O`: the “activity change, negative = inhibition” value was -4.88% (inactive). On to `Cc1ccc(S(=O)(=O)n2c3ccccc3c3nnc(C(=O)c4ccccc4)nc32)cc1`, for which the Potency is 3.98 µM (active). For the compound `Cn1c(-c2ccccc2)c(O)c(=O)c2ccccc21`, the activity change, negative = inhibition is -14.6% [at 11.4 µM] (inactive). With `S=C(S)O[C@@H]1C[C@@H]2C[C@H]1[C@@H]1CCC[C@H]21`, the Potency was 3.98 µM (active).

`CCCN(C/C=C\I)[C@@H]1CCc2cccc(O)c2C1`: the “activity change, negative = inhibition” value is 304% (inactive). Consider `CC(C)=CCC1(CC=C(C)C)C(=O)C(C(=O)c2ccccc2)=C2OC(C)(C)CCC2(CC=C(C)C)C1=O` (stereo not given), for which the Potency was 3.98 µM (active).

Take `COc1cccc(CCc2ccccc2OCC[C@@H]2C[C@@H](O)CN2C)c1`: the Potency is 3.16 µM (active). `Cc1c(O)c(=O)c2ccccc2n1C`: the activity change, negative = inhibition was 0.317% [at 11.4 µM] (inactive).

Consider `NCCCCCCCCCCNS(=O)(=O)c1cccc2c(Cl)cccc12`, for which the Potency was 2.51 µM (active). With `O=C(O)c1c2ccccc2cc2ccccc12`, the “activity change, negative = inhibition” value was 15.8% (inactive). As for `c1ccc2sc(N3CCN(Cc4ccc5c(c4)OCO5)CC3)nc2c1`, the Potency is 0.631 µM (active). Consider `COc1cccc(CNc2ccc3nc(-c4ccc(N)cc4)c(OC)n3n2)c1`, for which the Potency was 5.01 µM (active). With `C=CCC1(O)C=CCC2C3C4C(OC(C)(C)C)C2C1C34` (stereo not given), the activity change, negative = inhibition is -11.8% [at 11.4 µM] (inactive).

As to `CCCCCCC#Cc1cc(OC)c(OC)cc1C(N1CC(C)c2ccccc21)N1CC(C)c2ccccc21` (stereo not given), the Potency is 3.16 µM (active).

In the case of `CC1(O)C(=O)C=C2C=C(CCCCOCc3ccccc3)OC=C2C1=O` (stereo not given), the activity change, negative = inhibition is -25.3% [at 11.4 µM] (inactive). Turning to `CCCCCS(=O)(=O)CCCCCCCCCCn1c(-c2ccc(O)cc2)c(C)c2cc(O)ccc21`, the Potency is 0.631 µM (active). Take `COc1ccccc1CC(=N)N1C[C@@H]2C(=O)CCC(c3ccccc3)(c3ccccc3)[C@@H]2C1`: the Potency is 3.16 µM (active). On to `O=C(O)[C@H]1CN(CCCP(=O)(O)O)CCN1`, for which the “activity change, negative = inhibition” value is -4.14% (inactive). Consider `COc1cc(COc2cc(N)c(Cl)cc2C(=O)CCC2CCN(CCNS(C)(=O)=O)CC2)cc(OC)c1`, for which the Potency was 2 µM (active).

Regarding `COC(=O)C(C(C)=O)C(=O)C(Cc1ccccc1)NC(=O)OCc1ccccc1` (stereo not given), the activity change, negative = inhibition is -19.6% [at 11.4 µM] (inactive). As to `O[C@@H](c1ccccc1)C1CCN(CCc2ccccc2)CC1`, the “activity change, negative = inhibition” value was 67.2% (inactive). As for `Cc1c(O)ccc2c1OCO2`, the activity change, negative = inhibition is -25.6% [at 11.4 µM] (inactive).

Turning to `CC(=O)N(O)[C@@H]1c2cc(C#N)ccc2OC(C)(C)[C@H]1O`, the “activity change, negative = inhibition” value was -22.7% (inactive).
